The source made the active and inactive calls.
Legend:
[1] = optical density shifts of acrAB sulA E. coli – strain DRC41, OD650, 48 h, E. coli filamentation inducer project, primary screen (AID 1152); conditions: higher = more signal, called active from +8 up or from −8 down;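 further: E. coli MC1000 strain DRC41 lacking acrAB efflux pump and sulA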
[2] = probe aLefty1 binding on compound microarray – biochemical, small-molecule microarray, 635/667 nm fluorescence, primary screen (AID 1153); conditions: higher = more signal;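 further: score merges spot fluorescence with signal-to-noise ratio from the scanned slide images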
[3] = plasmodial surface anion channel blockers, osmotic lysis – cell-based, P. falciparum Indochina, OD700, 1 h, primary screen (AID 1154); conditions: P. falciparum Indochina infected RBC osmotic lysis, higher = more signal, called active from +8 up or from −8 down
[4] = plasmodial surface anion channel blockers, osmotic lysis – cell-based, P. falciparum Indochina, OD700, 2 h, primary screen (AID 1155);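 further: lysis reports solute entry through the parasite surface anion channel PSAC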; conditions: P. falciparum Indochina infected erythrocytes, higher = more signal, called active from +8 up or from −8 down
[5] = changes in parasitized red cell lysis, either direction – P. falciparum Indochina, OD700, 3 h, PSAC antagonist project, primary screen (AID 1156); conditions: P. falciparum-infected erythrocytes, osmotic lysis, higher = more signal, called active from +8 up or from −8 down
[6] = plasmodial surface anion channel blockers, osmotic lysis – cell-based, P. falciparum Indochina, OD700, 18 h, primary screen (AID 1157); conditions: P. falciparum Indochina infected erythrocytes, osmotic lysis OD700, 18 h; higher = more signal, called active from +8 up or from −8 down
[7] = S6 kinase pathway phospho-S6 level changes – cell-based, A549, cytoblot, luminescence, serum-stimulated, primary screen (AID 1158); conditions: 5 h, higher = more signal;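 further: serum-stimulated A549 lung adenocarcinoma cells; signal is phosphorylated S6 detected by cytoblot immunostaining with HRP secondary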
[8] = target: NADPH oxidase 2 (Homo sapiens) (UniProt P04839); assay: compounds shifting NOX2 Amplex Red fluorescence – cell-based, HEK293-NOX2, PMA-stimulated, NOX inhibitor project, primary screen (AID 1159); conditions: 45 min, higher = more signal, called active from +8 up or from −8 down; further: test concentration not given here
NADPH oxidase 2 (Homo sapiens), sequence (P04839 whole entry, looked up): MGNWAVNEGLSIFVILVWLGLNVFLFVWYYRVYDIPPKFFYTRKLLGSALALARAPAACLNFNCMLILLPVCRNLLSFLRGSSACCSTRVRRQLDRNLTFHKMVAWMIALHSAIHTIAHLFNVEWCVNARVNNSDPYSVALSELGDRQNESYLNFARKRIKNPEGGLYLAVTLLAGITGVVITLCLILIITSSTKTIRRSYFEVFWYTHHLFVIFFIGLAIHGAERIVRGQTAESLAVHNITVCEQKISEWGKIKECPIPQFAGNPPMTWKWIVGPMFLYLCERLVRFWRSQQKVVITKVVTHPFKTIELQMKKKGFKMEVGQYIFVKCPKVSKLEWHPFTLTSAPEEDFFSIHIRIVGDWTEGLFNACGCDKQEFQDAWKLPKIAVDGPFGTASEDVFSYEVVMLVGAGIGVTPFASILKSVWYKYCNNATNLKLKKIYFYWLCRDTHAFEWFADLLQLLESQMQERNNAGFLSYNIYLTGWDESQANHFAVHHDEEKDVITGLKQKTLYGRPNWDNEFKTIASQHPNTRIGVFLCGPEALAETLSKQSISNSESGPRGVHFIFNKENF

[9] = target: NADPH oxidase 4 (Homo sapiens) (UniProt Q9NPH5); assay: compounds shifting NOX4 Amplex Red fluorescence – cell-based, HEK293-NOX4, tetracycline-induced, NOX inhibitor project, primary screen (AID 1160); conditions: HEK293-NOX4, Amplex Red H2O2 fluorescence, 45 min; higher = more signal, called active from +8 up or from −8 down
NADPH oxidase 4 (Homo sapiens), sequence (Q9NPH5 whole entry, looked up): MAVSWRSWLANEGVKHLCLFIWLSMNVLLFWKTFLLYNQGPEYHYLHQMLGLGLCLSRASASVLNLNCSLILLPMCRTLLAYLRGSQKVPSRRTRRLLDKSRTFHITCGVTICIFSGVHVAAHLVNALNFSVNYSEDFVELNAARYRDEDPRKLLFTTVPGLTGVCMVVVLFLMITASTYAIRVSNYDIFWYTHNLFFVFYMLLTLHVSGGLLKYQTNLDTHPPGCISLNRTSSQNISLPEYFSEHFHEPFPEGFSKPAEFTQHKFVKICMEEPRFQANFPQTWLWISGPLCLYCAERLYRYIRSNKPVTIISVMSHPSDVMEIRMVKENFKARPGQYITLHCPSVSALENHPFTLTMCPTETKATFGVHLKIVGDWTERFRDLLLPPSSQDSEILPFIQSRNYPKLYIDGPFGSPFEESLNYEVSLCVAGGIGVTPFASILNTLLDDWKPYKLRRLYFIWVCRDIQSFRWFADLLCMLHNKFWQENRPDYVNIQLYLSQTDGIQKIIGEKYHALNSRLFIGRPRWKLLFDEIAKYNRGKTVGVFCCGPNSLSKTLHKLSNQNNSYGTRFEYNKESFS

[10] = target: NADPH oxidase 5 (Homo sapiens) (UniProt Q96PH1); assay: compounds shifting NOX5 Amplex Red fluorescence – cell-based, HEK293-NOX5, NOX inhibitor project, primary screen (AID 1161); conditions: HEK293-NOX5, ionomycin, 45 min, higher = more signal
NADPH oxidase 5 (Homo sapiens), sequence (Q96PH1 whole entry, looked up): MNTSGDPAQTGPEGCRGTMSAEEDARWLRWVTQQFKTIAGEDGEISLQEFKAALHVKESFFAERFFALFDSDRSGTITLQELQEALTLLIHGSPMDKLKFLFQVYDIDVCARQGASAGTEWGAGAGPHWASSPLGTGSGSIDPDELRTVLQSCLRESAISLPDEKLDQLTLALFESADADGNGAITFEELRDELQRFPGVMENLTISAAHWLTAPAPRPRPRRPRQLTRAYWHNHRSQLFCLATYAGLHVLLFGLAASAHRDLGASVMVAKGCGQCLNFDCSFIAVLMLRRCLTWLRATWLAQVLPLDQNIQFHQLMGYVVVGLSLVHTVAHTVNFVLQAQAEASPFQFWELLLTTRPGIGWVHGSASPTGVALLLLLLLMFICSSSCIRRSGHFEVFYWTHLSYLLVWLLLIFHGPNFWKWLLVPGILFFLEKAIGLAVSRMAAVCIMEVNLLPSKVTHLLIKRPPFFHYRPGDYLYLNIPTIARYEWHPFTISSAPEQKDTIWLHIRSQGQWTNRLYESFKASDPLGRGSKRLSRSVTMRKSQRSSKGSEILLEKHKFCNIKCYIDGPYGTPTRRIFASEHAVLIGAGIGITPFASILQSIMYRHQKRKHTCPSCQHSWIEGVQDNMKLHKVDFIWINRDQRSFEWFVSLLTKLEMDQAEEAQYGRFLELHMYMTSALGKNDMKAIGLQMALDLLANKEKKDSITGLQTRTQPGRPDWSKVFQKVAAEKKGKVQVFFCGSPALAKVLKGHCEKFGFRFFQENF

[11] = compound effects on lung adenocarcinoma cell viability – A549, calcein-AM fluorescence, 48 h, basal, profiling panel (AID 1162); conditions: higher = more signal; further: test concentration not given here
[12] = compound effects on differentiated 3T3-L1 adipocyte viability – cell-based, 3T3-L1 adipocytes, calcein-AM fluorescence, 48 h, basal, profiling panel (AID 1163); conditions: 3T3-L1 adipocytes viability, higher = more signal; further: test concentration not given here
[13] = compound effects on hepatocellular carcinoma cell viability – HepG2, calcein-AM fluorescence, 48 h, basal, profiling panel (AID 1164); conditions: higher = more signal; further: test concentration not given here
[14] = compound effects on multiple myeloma cell viability – MM1S, calcein-AM fluorescence, 48 h, basal, profiling panel (AID 1165); conditions: higher = more signal; further: test concentration not given here
[15] = calcein-AM signal in unstimulated myeloma cells – cell-based, calcein-AM fluorescence, 48 h, PK04 Diversity Set, profiling panel (AID 1166); conditions: RPMI8226 myeloma viability, higher = more signal;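 further: cells grown under basal conditions without added stimulus; test concentration not given here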
[16] = JC-1 mitochondrial signal, unstimulated HepG2 cells – cell-based, JC-1 fluorescence, 24 h, 100 nL compound, profiling panel (AID 1167); conditions: HepG2 mitochondrial potential, higher = more signal; further: test concentration not given here
[17] = JC-1 mitochondrial signal, unstimulated adipocytes – cell-based, JC-1 fluorescence, 3T3-L1 adipocytes, 24 h, 100 nL compound, profiling panel (AID 1168); conditions: JC-1 mitochondrial fluorescence, higher = more signal, called active from +8 up or from −8 down; further: test concentration not given here
[18] = JC-1 mitochondrial signal, unstimulated myeloma cells – cell-based, JC-1 fluorescence, RPMI8226, 24 h, 100 nL compound, profiling panel (AID 1169); conditions: JC-1 mitochondrial potential fluorescence, higher = more signal; further: test concentration not given here
[19] = JC-1 mitochondrial signal, unstimulated MM1S myeloma – cell-based, JC-1 fluorescence, 24 h, 100 nL compound, profiling panel (AID 1170); conditions: MM1S mitochondrial potential, higher = more signal; further: test concentration not given here
[20] = resazurin metabolic signal in A549 cells – cell-based, resazurin fluorescence, 24 h, PK04 Diversity Set, profiling panel (AID 1171); conditions: A549 viability, higher = more signal, called active from +8 up or from −8 down; further: test concentration not given here

Row | Compound | z-score [1] | composite z-score [2] | z-score [3] | z-score [4] | z-score [5] | z-score [6] | z-score [7] | z-score [8] | z-score [9] | z-score [10] | z-score [11] | z-score [12] | z-score [13] | z-score [14] | z-score [15] | z-score [16] | z-score [17] | z-score [18] | z-score [19] | z-score [20]
1 | COCCOC(=O)N1C(=O)[C@@]2(c3cc(C#CCCO)ccc31)[C@H](c1ccccc1OCCO)N1[C@H](c3ccccc3)[C@H](c3ccccc3)OC(=O)[C@H]1[C@@H]2C(=O)N1CCCCCCC1 | 1.59 (inactive) | 2.58 | 2.44 (inactive) | 0.0348 (inactive) | 0.431 (inactive) | 0.951 (inactive) | 0.626 | 0.6 (inactive) | 1.29 (inactive) | 1.35 | 0.66 | 0.961 | 1.03 | 0.115 | -0.004 | 0.454 | 0.339 (inactive) | -0.155 | -1.31 | 0.596 (inactive)
2 | CO[C@H]1O[C@H](CO)[C@@H](OC(=O)Nc2cccc(F)c2)[C@H](OC(=O)Nc2ccccc2-c2ccccc2)[C@H]1OC(=O)Nc1ccccc1-c1ccccc1 | -0.732 (inactive) | 0.302 | 4.41 (inactive) | 1.22 (inactive) | -2.85 (inactive) | 0.937 (inactive) | -0.309 | -5.73 (inactive) | -1.02 (inactive) | -1.21 | -4.26 | 0.737 | -4.76 | -3.44 | -4.3 | 0.0525 | 0.461 (inactive) | -0.936 | -1.88 | -6.1 (inactive)
3 | NCCCCCNC(=O)[C@H]1C[C@H]2C(=O)N[C@@H](Cc3ccccc3)C(=O)N2[C@H]1c1ccc(O)cc1 | 0.097 (inactive) | 1.01 | 3.38 (inactive) | 0.288 (inactive) | 1.54 (inactive) | 0.204 (inactive) | 0.0042 | 0.354 (inactive) | -0.384 (inactive) | -0.912 | 0.422 | 0.774 | -0.642 | 0.309 | 0.141 | -0.746 | -0.595 (inactive) | -0.135 | -0.378 | 0.107 (inactive)
4 | CCC(CC)C(O)C1C=CC2C(=O)N(c3ccccc3)C(=O)C2N1Nc1ccc([N+](=O)[O-])cc1 (stereo not given) | -0.639 (inactive) | 0.342 | 6.6 (inactive) | 0.997 (inactive) | 0.136 (inactive) | 0.507 (inactive) | -0.469 | -0.272 (inactive) | -0.44 (inactive) | -1.03 | -0.878 | -1.13 | -0.172 | 0.486 | -1.23 | -2.25 | -1.37 (inactive) | 0.523 | -1.6 | -0.517 (inactive)
5 | CS(=O)(=O)CCOC(=O)C1=CC(CCCO)=CC(C2CC2)N(Cc2cccc(OC(F)(F)F)c2)C=C1C(=O)OCCS(C)(=O)=O (stereo not given) | -1.07 (inactive) | 0.0392 | 2.65 (inactive) | 0.404 (inactive) | -0.352 (inactive) | 0.675 (inactive) | -0.662 | 0.944 (inactive) | 0.19 (inactive) | -1.29 | 0.78 | 0.751 | 0.572 | -2.98 | -1.18 | 1.92 | -0.374 (inactive) | -0.34 | -0.0798 | 0.538 (inactive)
6 | Cc1ccc(S[C@]2(C(=O)NC(C)C)CC(=O)N(C(C)C)[C@@H]2c2ccc(CO)cc2I)cc1 | -0.745 (inactive) | 0.207 | 4.77 (inactive) | 0.342 (inactive) | 0.59 (inactive) | 0.397 (inactive) | 0.293 | 1.8 (inactive) | -1.53 (inactive) | -0.227 | 0.931 | -0.134 | 0.0096 | -2.39 | -1.38 | 1.09 | 0.389 (inactive) | -0.312 | -1.32 | -0.0361 (inactive)
7 | CCCNC(=O)[C@@]1(Sc2ccc(C)cc2)CC(=O)N(C2CCCCC2)[C@@H]1c1ccc(CO)cc1I | -0.629 (inactive) | -0.525 | 4.93 (inactive) | 0.465 (inactive) | 0.0133 (inactive) | 0.376 (inactive) | -0.328 | 0.82 (inactive) | 0.142 (inactive) | 1.61 | 0.14 | 0.53 | 0.265 | -2.15 | -2.58 | -0.478 | -0.764 (inactive) | -0.503 | -1.04 | 0.696 (inactive)
8 | COC(=O)[C@@]1(Cc2ccc(F)cc2)[C@H]2c3cc(C(=O)N4CCCC4)n(C)c3C[C@H]2CN1C(=O)c1ccccc1 | -0.327 (inactive) | 0.603 | 2.59 (inactive) | 0.107 (inactive) | -0.105 (inactive) | 0.47 (inactive) | 0.305 | 0.282 (inactive) | -0.466 (inactive) | -0.565 | -0.893 | 0.502 | -0.429 | -1.63 | -1.01 | 1.29 | -1 (inactive) | -0.392 | -0.206 | 1.13 (inactive)

Source: PubChem BioAssay
